Out of some 63,000 compounds screened, about 1,100 (1.7%) were called active. Cut-off read from the data, not from the text of the source: active = cytotoxicity above about 50%; inactive = the rest. The full list was thinned out, with actives kept by preference. Results with a measured potency or affinity are listed apart.
Assay: cytotoxicity in HPDE-C7 cells, cell-based, fluorescence, HTS (AID 430);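 note: cells exposed to compound for 48 hours before viability readout; 0% = vehicle and 100% = reference cytotoxic drug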
Conditions: HPDE-C7 pancreatic duct cells viability, at 10 µM, active compounds read high

Question: Which cytotoxicity does the source give for `COc1ccc(N2CCN(Cc3cc(=O)oc4ccc(Cl)cc34)CC2)cc1` here?
Answer: -1.8% (inactive)

Question: For `Cc1ccc(-c2nnn(CC(=O)N(Cc3cccs3)C(C(=O)NC3CCCC3)c3ccco3)n2)o1` (configuration not stated), which cytotoxicity is on record?
Answer: 80.5% (active)

Question: For `OC1CCCN(Cc2ccc3c(c2)Cc2ccccc2-3)C1` (configuration not stated), which cytotoxicity is on record?
Answer: -0.6% (inactive)

Question: With `COC(=O)Cn1c2ccccc2c2nc(C)sc21` as the compound, how does the cytotoxicity read?
Answer: 2.7% (inactive)

Question: With `CC1CCCN(S(=O)(=O)c2ccc(S(=O)(=O)N3CCCN(Cc4ccccc4)C3)cc2)C1` (configuration not stated) as the compound, how does the cytotoxicity read?
Answer: 3.7% (inactive)

Question: For `CC(NC(=O)NCCCn1ccnc1)(C(F)(F)F)C(F)(F)F`, which cytotoxicity is on record?
Answer: 9.8% (inactive)

Question: With `CC(C)(C)c1ccc(C(=O)CCCSC2=C(C#N)C(c3ccco3)C3=C(CCCC3=O)N2)cc1` (configuration not stated) as the compound, how does the cytotoxicity read?
Answer: 38.2% (inactive)

Question: Which cytotoxicity does the source give for `Cc1ccc(-n2c(SCC(=O)Nc3ccc4c(c3)OCO4)nnc2-c2ccoc2C)cc1` here?
Answer: 36.3% (inactive)

Question: For `CCOc1cccc(C(=O)Nc2ccc(N(CC)CC)cc2)c1`, which cytotoxicity is on record?
Answer: 79.8% (active)

Question: Which cytotoxicity does the source give for `O=C(NCc1cccnc1)c1ccc(COc2ccccc2Br)o1` here?
Answer: 13.1% (inactive)

Question: For `CN1CCN(c2nc(-c3ccccc3)c3cc(Cl)ccc3n2)CC1`, which cytotoxicity is on record?
Answer: 4.2% (inactive)

Question: With `Cc1c(C(=O)O)sc2ncnc(N3CCCCC3C)c12` (configuration not stated) as the compound, how does the cytotoxicity read?
Answer: 9.8% (inactive)

Question: For `Cc1ccc(C(=O)CC(C(=O)O)n2cccn2)cc1` (configuration not stated), which cytotoxicity is on record?
Answer: -3.1% (inactive)

Question: With `COc1ccc(-n2c(SCC(=O)c3c(N)n(C)c(=O)n(C)c3=O)nc3ccccc32)cc1` as the compound, how does the cytotoxicity read?
Answer: 6.1% (inactive)

Question: Which cytotoxicity does the source give for `O=C(CSc1nnc(-c2cccnc2)n1Cc1ccco1)c1ccccc1` here?
Answer: -18.2% (inactive)

Question: With `CCCn1c(C)cc(C(=O)COc2ncnc3sccc23)c1C` as the compound, how does the cytotoxicity read?
Answer: -1.4% (inactive)

Question: With `COc1ccc(N2CCN(C(=O)c3ccc(CS(=O)(=O)c4ccc(OC)cc4)o3)CC2)cc1` as the compound, how does the cytotoxicity read?
Answer: -11.6% (inactive)

Question: For `Cc1cccc(Nc2ccccc2C(=O)O)c1C`, which cytotoxicity is on record?
Answer: 3.8% (inactive)

Question: With `COCc1cc(=O)[nH]c(Nc2nc3ccccc3o2)n1` as the compound, how does the cytotoxicity read?
Answer: 34.6% (inactive)

Question: Which cytotoxicity does the source give for `COc1ccc(Nc2nc(N3CCCC3)c3ccccc3n2)cc1` here?
Answer: 27.2% (inactive)

Question: With `O=C(Oc1c(Cl)cc(Cl)c2cccnc12)N1CCOCC1` as the compound, how does the cytotoxicity read?
Answer: 3.3% (inactive)

Question: For `CCOC(=O)c1sc(NC(=O)c2cccs2)cc1C`, which cytotoxicity is on record?
Answer: -16.1% (inactive)

Question: For `CN(Cc1ccccc1)C(=O)CSc1nnc(-c2ccco2)n1-c1ccccc1`, which cytotoxicity is on record?
Answer: -10.3% (inactive)

Question: With `COc1ccc(C(O)P(=O)(O)CCc2ccccc2)cc1` (configuration not stated) as the compound, how does the cytotoxicity read?
Answer: -28.1% (inactive)

Question: Which cytotoxicity does the source give for `Cc1cc(=O)oc2cc(OCC3CC(c4ccc(N(C)C)cc4)=NO3)ccc12` (configuration not stated) here?
Answer: -19% (inactive)

Question: Which cytotoxicity does the source give for `COc1cc(C2C(C#N)=C(C)NC3=C2C(=O)c2ccccc23)cc(OC)c1OC` (configuration not stated) here?
Answer: 76.3% (active)

Question: With `CCC(C)(NC(=O)c1ccc(=O)[nH]c1)C(=O)NC1CCCC1` (configuration not stated) as the compound, how does the cytotoxicity read?
Answer: -7% (inactive)

Question: Which cytotoxicity does the source give for `CCOC(=O)c1[nH]c(C)c(C(=O)c2cc(F)ccc2F)c1C` here?
Answer: 72.2% (active)

Question: Which cytotoxicity does the source give for `CC(C)OCCCNC(=O)c1c(N)n(/N=C/c2ccccn2)c2nc3ccccc3nc12` here?
Answer: 28.4% (inactive)

Question: Which cytotoxicity does the source give for `COCCN1C=C(C(=O)OC)C(c2ccc(OC)c(OC)c2)C(C(=O)OC)=C1` here?
Answer: -14.4% (inactive)

Question: Which cytotoxicity does the source give for `c1ccc(Nc2nc(N3CCCCC3)nc(N3CCNCC3)n2)cc1` here?
Answer: 71.8% (active)

Question: With `CC1(C)N=C(C(=O)c2ccccc2)N(O)C1(C)O` (configuration not stated) as the compound, how does the cytotoxicity read?
Answer: -11.9% (inactive)

Question: For `CCCSc1nnc2n(C)c(=O)c3c4c(sc3n12)CCC4`, which cytotoxicity is on record?
Answer: 4.3% (inactive)

Question: Which cytotoxicity does the source give for `COc1ccccc1C1C=C(c2ccc(C)cc2)Nc2nnnn21` (configuration not stated) here?
Answer: -0.5% (inactive)

Question: With `CC(C)(C#CCN1CCCC1)OCCC#N` as the compound, how does the cytotoxicity read?
Answer: -16.7% (inactive)

Question: For `O=C(Cn1nc(-c2ccccc2)c2ccccc2c1=O)NCCN1CCOCC1`, which cytotoxicity is on record?
Answer: -11.2% (inactive)

Question: Which cytotoxicity does the source give for `Cc1ccc(S(=O)(=O)c2c(N)n(/N=C/c3ccco3)c3nc4ccccc4nc23)cc1C` here?
Answer: 11.7% (inactive)

Question: With `O=C(CCS(=O)(=O)c1ccc(Br)cc1)N1CCN(c2ccccc2)CC1` as the compound, how does the cytotoxicity read?
Answer: -1.2% (inactive)

Question: With `O=C(Nc1ccc(F)cc1F)c1cc(-c2ccco2)on1` as the compound, how does the cytotoxicity read?
Answer: -5.3% (inactive)

Question: For `CCCCCC(=O)Nc1ccc2oc(-c3cncc(Br)c3)nc2c1`, which cytotoxicity is on record?
Answer: -3.1% (inactive)

Question: With `CCc1c(C)nc(Nc2nc(C)c3cc(OC)ccc3n2)[nH]c1=O` as the compound, how does the cytotoxicity read?
Answer: 56.1% (active)

Question: With `COc1cccc(-c2cc(C(=O)N3CCCc4ccccc43)no2)c1` as the compound, how does the cytotoxicity read?
Answer: -19.5% (inactive)

Question: With `CCOC(=O)c1c(C)c(C(=O)Nc2ccccc2)c(C)n1CC` as the compound, how does the cytotoxicity read?
Answer: 4.4% (inactive)

Question: With `CCOC(=O)c1cc(-c2ccncc2)nc2c1c(C)nn2C` as the compound, how does the cytotoxicity read?
Answer: 4% (inactive)

Question: Which cytotoxicity does the source give for `Fc1cccc(C2CC(c3cccc(Br)c3)Nc3nnnn32)c1` (configuration not stated) here?
Answer: -20.3% (inactive)

Question: For `COc1ccc(-c2nnc(-c3cccs3)o2)cc1OC`, which cytotoxicity is on record?
Answer: -10.3% (inactive)

Question: With `COc1cc(OC)c(C(=O)COc2ncnc3ccccc23)c(OC)c1` as the compound, how does the cytotoxicity read?
Answer: -5.8% (inactive)

Question: For `CC(C)COC(=O)C(N)C(C(=O)OCC(C)C)c1ccccc1` (configuration not stated), which cytotoxicity is on record?
Answer: -6.4% (inactive)

Question: For `Cc1ccccc1Cn1ccc(NC(=O)c2cc3nc(-c4ccco4)cc(C(F)(F)F)n3n2)n1`, which cytotoxicity is on record?
Answer: 53% (active)

Question: Which cytotoxicity does the source give for `COc1cccc(-n2c(CNC(=O)OC(C)(C)C)n[nH]c2=S)c1` here?
Answer: 2.9% (inactive)

Question: Which cytotoxicity does the source give for `CCn1cc(Br)c(C(=O)N(C)Cc2ccccc2)n1` here?
Answer: -2.4% (inactive)

Question: Which cytotoxicity does the source give for `CCOC(=O)COc1ccc(S(=O)(=O)NCCC2=CCCCC2)cc1` here?
Answer: 50.3% (active)

Question: Which cytotoxicity does the source give for `CCC(C)n1cnc2c(c1=O)c1nc3ccccc3nc1n2Cc1ccc2c(c1)OCO2` (configuration not stated) here?
Answer: 26.8% (inactive)

Question: Which cytotoxicity does the source give for `Cc1[nH]n2c(=O)cc(C(C)C)nc2c1-c1ccccc1` here?
Answer: 12.7% (inactive)

Question: With `CSc1nc(-c2ccco2)cc(-c2ccccc2)c1C#N` as the compound, how does the cytotoxicity read?
Answer: -2.3% (inactive)

Question: Which cytotoxicity does the source give for `CCCN(CCC)c1nc2ccccc2nc1C(C#N)C(=O)OCCOC` (configuration not stated) here?
Answer: -8.9% (inactive)

Question: Which cytotoxicity does the source give for `CCSc1nnc(NC(=O)C(Cc2ccccc2)n2cccc2)s1` (configuration not stated) here?
Answer: -8.7% (inactive)

Question: Which cytotoxicity does the source give for `COc1ccc(CCN2C(=O)c3[nH]nc(-c4ccccc4O)c3C2c2cccc(O)c2)cc1OC` (configuration not stated) here?
Answer: 66% (active)

Question: Which cytotoxicity does the source give for `CCCCCNC(=O)c1ccc2c(=O)n(CC3CCCO3)c(=O)[nH]c2c1` (configuration not stated) here?
Answer: -2.3% (inactive)

Question: Which cytotoxicity does the source give for `c1ccc2c(c1)oc1c(NCCN3CCOCC3)ncnc12` here?
Answer: 6.2% (inactive)

Question: For `O=C(Nc1ccccc1C(F)(F)F)N1CCN(c2ccc3nnc(-c4ccc(F)cc4)n3n2)CC1`, which cytotoxicity is on record?
Answer: 13.1% (inactive)

Question: For `COc1ccc(C(=O)c2ccc(N(C)C)cc2)c(OC)c1`, which cytotoxicity is on record?
Answer: 68.7% (active)

— PubChem BioAssay AID430 (Sanford-Burnham Center for Chemical Genomics, 2006)
